According to PubChem BioAssay AID1619 (SRMLSC, 2009):
The campaign covered roughly 220,000 compounds. About 830 (0.38%) were called active.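 How the source made its calls: active means compound inhibiting the enzyme by more than half at any dose during confirmatory dose-response retesting; inconclusive means strong single-dose inhibitors picked by rank but not retested; inactive means the rest.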 The list is a sample of the results. Measured potencies and affinities stand elsewhere.

Biological target: Leucine aminopeptidase (Plasmodium falciparum (isolate 3D7)) (UniProt Q8IL11)
Sequence (Q8IL11 whole entry, looked up): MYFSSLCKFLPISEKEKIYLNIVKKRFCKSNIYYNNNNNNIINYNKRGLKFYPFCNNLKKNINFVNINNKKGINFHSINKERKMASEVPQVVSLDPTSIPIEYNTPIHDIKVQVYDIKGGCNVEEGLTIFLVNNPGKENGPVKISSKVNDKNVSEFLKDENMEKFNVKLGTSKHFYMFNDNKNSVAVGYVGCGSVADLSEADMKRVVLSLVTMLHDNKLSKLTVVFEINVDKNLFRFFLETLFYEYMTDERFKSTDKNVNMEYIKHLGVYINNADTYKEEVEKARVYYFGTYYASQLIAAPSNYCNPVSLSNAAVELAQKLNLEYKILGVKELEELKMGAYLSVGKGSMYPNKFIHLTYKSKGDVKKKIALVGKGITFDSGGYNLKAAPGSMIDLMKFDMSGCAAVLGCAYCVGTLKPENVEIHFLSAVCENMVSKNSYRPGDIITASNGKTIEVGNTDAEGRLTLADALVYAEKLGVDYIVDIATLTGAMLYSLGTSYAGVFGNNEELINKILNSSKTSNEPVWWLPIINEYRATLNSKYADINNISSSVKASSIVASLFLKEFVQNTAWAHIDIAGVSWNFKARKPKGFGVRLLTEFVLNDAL
Experiment: P. falciparum M17LAP inhibitors, primary screen, biochemical, fluorogenic H-Leu-NHMec substrate, 1536-well (AID 1619);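 further: plate controls were full reaction with DMSO carrier for no effect and no enzyme background for full effect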
Conditions: recombinant M17LAP, H-Leu-NHMec fluorogenic kinetic assay; at 30 µM; hits give high values

SMILES	inhibition
O=C(COc1ccc(S(=O)(=O)N2CCCCC2)cc1)NC1CCCCC1	0.02% (inactive)
O=C(NC(Cc1ccccc1)C(=O)O)/C(=C\c1ccccc1F)NC(=O)c1ccccc1 (stereo not given)	32.3% (inactive)
O=C(NCc1ccco1)c1ccc(F)c(S(=O)(=O)N2CCCCC2)c1	8.34% (inactive)
C#CCOc1nc(OCC#C)nc(OCC#C)n1	-14.6% (inactive)
CC(C)(C)[C@@H]1C=C(C(=O)N2CCOCC2)O[C@H](OCc2ccc(CO)cc2)C1	0.65% (inactive)
COc1ccccc1CNC(=O)COC(=O)Cc1c(F)cccc1Cl	-4.41% (inactive)
CC(C)C(=O)Nc1ccc(NC(=S)NC(=O)c2cc3ccccc3o2)cc1	-4.08% (inactive)
COc1ccc(OC)c(NC(=S)N(CCc2c(C)[nH]c3ccc(C)cc23)Cc2cccs2)c1	3.79% (inactive)
Cc1csc(NC(=O)c2cc(=O)[nH]c3ccc(S(=O)(=O)N4CCOCC4)cc23)n1	-22.8% (inactive)
O=C(CSc1nc2ccccc2o1)N/N=C/c1ccccc1	17.4% (inactive)
COc1ccc(/C=N/NC(=O)CC(=O)N/N=C/c2ccc(OC)cc2)cc1	14.7% (inactive)
CSc1nc(C)cc(SCC(=O)N/N=C/c2ccccc2)n1	-5.92% (inactive)
COc1ccc(/C=N/NC(=O)CSCC(=O)Nc2ccccc2)cc1	-7.59% (inactive)
Cc1cc(C(=O)Nc2ccccc2N2CCOCC2)ccc1[N+](=O)[O-]	8.21% (inactive)
O=C(c1ccc(CN2CCOCC2)cc1)N1CCN(c2ccccc2)CC1	3.18% (inactive)
Cc1ccc(C)c(NC(=O)c2ccc(S(=O)(=O)C(F)F)cc2)c1	-0.05% (inactive)
COc1ccccc1N1CCN(C(=O)c2cc(C(C)(C)C)oc2C)CC1	13.9% (inactive)
O=C1OCCC1Sc1nc2ccccc2c(=O)n1-c1ccc(F)cc1 (stereo not given)	-2.24% (inactive)
CCC1=Nc2cc(C(=O)O)ccc2Sc2ccc(Cl)cc21	7.99% (inactive)
CCOc1ccccc1Nc1nnc(SCC(=O)Nc2ccc3[nH]c(=O)[nH]c3c2)s1	-4.13% (inactive)
Cc1ccc(C)c(OCC(=O)NC(Cc2c[nH]c3ccccc23)C(=O)O)c1 (stereo not given)	-8.94% (inactive)
Cc1ccc(C(=O)NC(Cc2c[nH]c3ccccc23)C(=O)O)cc1 (stereo not given)	17.6% (inactive)
CCOc1ccccc1Nc1nnc(SCC(=O)Nc2cc(C)on2)s1	-0.81% (inactive)
CC(C)C(=O)Nc1nc2c(c(=O)[nH]1)CCCC2	3.8% (inactive)

SMILES	inhibition
CCc1n[n+](CC(=O)c2ccccc2)c(N)s1	-0.05% (inactive)
COc1ccc(-c2[nH]ncc2/C=C(/C#N)C(=O)NC2CCCCCC2)cc1	-2.26% (inactive)
COc1ccc(-c2[nH]ncc2/C=C(/C#N)C(=O)NC2CCCCC2)cc1	0.03% (inactive)
O=C(c1cc(-c2ccccc2)on1)N1CCN(Cc2ccc3c(c2)OCO3)CC1	-6.81% (inactive)
Cc1ccccc1NC(=O)CSc1ccsc1[N+](=O)[O-]	8.37% (inactive)
CCc1ccccc1NC(=O)CSc1ccsc1[N+](=O)[O-]	6.13% (inactive)
Cc1cccc(C(=O)N2CCCCCC2)c1[N+](=O)[O-]	-0.16% (inactive)
CCN1CCN(CC(O)COCc2ccccc2)CC1 (stereo not given)	8.64% (inactive)
CCCN(C(=O)/C=C/c1ccco1)c1c(N)n(Cc2ccccc2)c(=O)[nH]c1=O	12.1% (inactive)
Cn1nnnc1SCC1=C(C(=O)O)N2C(=O)C(NC(=O)C3CC3c3ccccc3)C2SC1 (stereo not given)	20.4% (inactive)
Cc1nn(C(C)C(=O)NC2C(=O)N3C(C(=O)O)=C(CSc4nnnn4C)CSC23)cc1Cl (stereo not given)	48.7% (inactive)
COc1ccc(Cn2cnc3c([N+](=O)[O-])c(C)c(C)cc32)cc1	16.7% (inactive)
O=C(Cc1csc(N2CCOCC2)n1)N/N=C/c1ccc(F)cc1	45.5% (inactive)
COc1ccccc1NC(=O)Nc1cc(C(C)C)ccc1C	3.16% (inactive)
CCOc1cc(/C=C2\C(=O)N(CCc3ccc(OC)c(OC)c3)C(C)=C2C(=O)OC)ccc1O	7.43% (inactive)
COc1cc(/C=C2/NC(=O)N(Cc3ccccc3F)C2=O)ccc1O	-1.31% (inactive)
COc1ccc(C(=O)Nc2ccc(Cl)cc2C(=O)NCCN2CCOCC2)cc1	5.43% (inactive)
Cc1ccc(S(=O)(=O)NNC(=O)CC#N)cc1	5.13% (inactive)
N=C1S/C(=C\c2ccco2)C(=O)N1c1ccc2c(c1)OCO2	6.49% (inactive)
COc1cc(/C=C2\SC(=N)N(c3ccc4c(c3)OCO4)C2=O)cc(OC)c1O	1.69% (inactive)
COc1ccccc1N1C(=N)S/C(=C\c2ccc(-c3ccccc3C(=O)O)o2)C1=O	61.1% (inactive)
Cc1cccc(NC(=O)CN2C(=O)S/C(=C\c3ccc(-c4cccc(C(=O)O)c4C)o3)C2=O)c1	4.08% (inactive)
O=C(COC(=O)Cc1ccc(Br)cc1)NCC1CCCCC1	1.79% (inactive)
CCOC(=O)N1CCN(C(=O)CSc2ccc(-c3cccnc3)nn2)CC1	-5.54% (inactive)

SMILES	inhibition
Oc1ccc(-c2nc3ccccc3s2)c(O)c1	-4.82% (inactive)
Cc1c(O)ccc(-c2n[nH]c(C(=O)O)c2-c2nc3ccccc3s2)c1O	-2.67% (inactive)
Cc1nc2ccccn2c1C(=O)CSc1ccccc1	24.3% (inactive)
CCOC(=O)Cc1n[nH]c(=O)c2ccccc12	1.58% (inactive)
O=C(NCc1ccccn1)c1cc(-c2ccccc2)on1	8.29% (inactive)
COC(=O)CSc1nnc(-c2ccco2)n1-c1ccc(C)cc1	13.9% (inactive)
CCOC(=O)CSc1nnc(-c2ccco2)n1-c1ccccc1	11.8% (inactive)
CC(C)OC(=O)CSc1nnc(-c2ccco2)n1N	6.79% (inactive)
CCOC(=O)CSc1nnc(-c2ccoc2C)n1-c1ccc(C)cc1	14.1% (inactive)
Cc1ccc(OCCn2c(=O)oc3ccc(C)cc32)cc1	13.7% (inactive)
Cn1c(SCC(N)=O)nnc1C1CCN(C(=O)NC2CCCCC2)CC1	-3.93% (inactive)
COc1ccc(C(C)(C)C)cc1NC(=O)C1C2C=CC(C2)C1C(=O)O (stereo not given)	7.82% (inactive)
COc1ccc(OC)c(NC(=O)C2CC(C)=C(C)CC2C(=O)O)c1 (stereo not given)	34.4% (inactive)
COc1ccc(OC)c(NC(=O)C2CCCCC2C(=O)O)c1 (stereo not given)	40.9% (inactive)
COc1ccc(C)cc1NC(=O)C1CCCCC1C(=O)O (stereo not given)	52.8% (inactive)
COc1ccc2cc(C(c3nnnn3CCc3ccccc3)N3CCCC(C)C3)c(=O)[nH]c2c1 (stereo not given)	10.6% (inactive)
CCCCNS(=O)(=O)c1ccc(S(=O)(=O)N2CCC3(CC2)OCCO3)cc1	-5.01% (inactive)
COC(=O)C1=C(NC(=O)COc2ccc(Cl)cc2Cl)CCS1	49.6% (inactive)
CC(C)(C)c1ccc(N/N=C(\C#N)S(=O)(=O)C(C)(C)C)cc1	23.4% (inactive)
CC(C)(C)S(=O)(=O)/C(C#N)=N/Nc1ccc(S(N)(=O)=O)cc1	16.4% (inactive)
CC(C)(C)S(=O)(=O)/C(C#N)=N/Nc1ccc(Cl)cc1	12.6% (inactive)
COc1ccc(N/N=C(/C#N)S(=O)(=O)C(C)(C)C)cc1	5.23% (inactive)
CC(C)(C)S(=O)(=O)/C(C#N)=N/Nc1ccc(S(C)(=O)=O)cc1	43.2% (inactive)
CC(C)(C)S(=O)(=O)/C(C#N)=N/Nc1ccc(C#N)cc1	19.9% (inactive)

SMILES	inhibition
Cn1c(SCc2ccc(Cl)cc2)nc(C(F)(F)F)cc1=O	-4.09% (inactive)
CCN(CC)C(=O)C(=O)c1cn(CC(=O)NCC2CCCO2)c2ccccc12 (stereo not given)	-6.14% (inactive)
Cc1cccc(NC(=O)c2nc[nH]c2C(=O)NCC(=O)OC(C)(C)C)c1	-3.35% (inactive)
O=C(NCC1CCCO1)c1csc(Nc2cccc3ccccc23)n1 (stereo not given)	4.77% (inactive)
O=C(COc1cccc(NC(=O)c2ccco2)c1)c1ccccc1	-14.2% (inactive)
O=C(NCCN1CCOCC1)c1ccc(NC(=O)C2COc3ccccc3O2)cc1 (stereo not given)	3.85% (inactive)
CCOc1ccc(-n2c(COc3ccccc3)nnc2SCC(N)=O)cc1	-3.38% (inactive)
Cc1nn(CC(=O)Nc2ccccc2)c(=O)c2ccccc12	20% (inactive)
Cc1ccc(NC(=O)Cn2nc(C)c3ccccc3c2=O)cc1	23.3% (inactive)
CC1=C(C)CC(C(=O)NNC(=O)c2csc(C)c2C)C(C(=O)O)C1 (stereo not given)	44.2% (inactive)
CC1=C(C)CC(C(=O)NNC(=O)c2ccccc2)C(C(=O)O)C1 (stereo not given)	32.1% (inactive)
CCNC(=S)NNC(=O)c1csc2c1CCC(C)C2 (stereo not given)	-1.92% (inactive)
CC(C)(C)C1CCc2c(C(=O)NNC(=O)/C=C/C(=O)O)csc2C1 (stereo not given)	43.8% (inactive)
CC(C)(C)C1CCc2c(C(=O)N/N=C/c3cccs3)csc2C1 (stereo not given)	1.12% (inactive)
Cc1scc(C(=O)NNC(=O)CCC(=O)O)c1C	1.05% (inactive)
COCc1cc(C)nc(SCc2nc3ccccc3c(=O)[nH]2)c1C#N	-5.07% (inactive)
CCOC(=O)c1cc(-c2ccccc2)sc1NC(=O)C(C)N1C(=O)c2ccccc2C1=O (stereo not given)	-1.18% (inactive)
Nc1cc(-c2ccco2)no1	-0.59% (inactive)
O=C1c2[nH]nc(-c3ccccc3O)c2C(c2ccccc2F)N1Cc1ccco1 (stereo not given)	16% (inactive)
O=C(C(c1ccccc1)c1ccccc1)N1CCN(c2ccccn2)CC1	4.89% (inactive)
COc1ccc2sc(N3C(=O)CC(Cc4cccc(C)c4)C3=O)nc2c1 (stereo not given)	29.4% (inactive)
CC(=O)c1nc(N2C(=O)C3CC=C(C)CC3C2=O)sc1C (stereo not given)	7.37% (inactive)
CCOC(=O)/C(=C\c1ccc([N+](=O)[O-])o1)NC(=O)c1ccccc1	-88.3% (inactive)
